The text below walks through data of PubChem BioAssay AID489012 (National Center for Advancing Translational Sciences (NCATS), 2010).

Structures are written as SMILES. Results filed as inconclusive are left out. Entries that show only a call come without a potency. The source made the active and inactive calls. Calls follow the shape of the dose curve; as a rule, active = well fitted activation curve with a large enough effect; inconclusive = small, poorly fitted or top-dose-only effect; inactive = no such curve, though single readings can be large or run the other way.
Potency is read from the fitted curve at half-maximal effect.

Sequence of Relaxin receptor 1 (Homo sapiens) (Q9HBX9 whole entry, looked up): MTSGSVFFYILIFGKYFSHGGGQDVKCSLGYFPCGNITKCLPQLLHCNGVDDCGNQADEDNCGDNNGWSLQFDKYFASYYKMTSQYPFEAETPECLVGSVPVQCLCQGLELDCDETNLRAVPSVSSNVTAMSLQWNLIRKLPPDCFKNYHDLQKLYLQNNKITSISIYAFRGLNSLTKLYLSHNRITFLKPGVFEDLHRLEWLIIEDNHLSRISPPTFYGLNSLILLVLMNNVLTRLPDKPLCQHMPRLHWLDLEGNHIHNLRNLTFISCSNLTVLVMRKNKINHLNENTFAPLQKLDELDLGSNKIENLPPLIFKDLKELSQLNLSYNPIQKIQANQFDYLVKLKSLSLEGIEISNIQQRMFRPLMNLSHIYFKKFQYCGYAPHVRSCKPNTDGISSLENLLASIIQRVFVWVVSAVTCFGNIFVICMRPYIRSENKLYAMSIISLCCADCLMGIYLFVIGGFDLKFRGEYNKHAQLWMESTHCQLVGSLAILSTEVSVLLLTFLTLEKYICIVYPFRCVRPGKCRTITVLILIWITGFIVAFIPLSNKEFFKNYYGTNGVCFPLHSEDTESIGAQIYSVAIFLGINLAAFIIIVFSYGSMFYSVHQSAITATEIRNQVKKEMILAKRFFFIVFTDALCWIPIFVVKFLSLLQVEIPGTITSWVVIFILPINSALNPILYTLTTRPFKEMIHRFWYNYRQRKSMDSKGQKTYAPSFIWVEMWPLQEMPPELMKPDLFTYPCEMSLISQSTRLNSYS

The test has as its target Relaxin receptor 1 (Homo sapiens) (UniProt Q9HBX9). Nature of the test: qHTS Assay for Agonists of the Relaxin Receptor RXFP1: RXFP1 Hit Validation. Also: nearly all actives have a fitted effect of over 65% in size.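 As to activation: cAMP rise lowers the TR-FRET signal in lysed cells with PDE4 inhibitor present.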 The settings on record: HEK293T-RXFP1 cAMP TR-FRET, 30 min; series mostly up to 45 µM. From the text:
NIH Chemical Genomics Center [NCGC] NIH Molecular Libraries Probe Production Centers Network [MLPCN] MLPCN Grant: R03 MH085705-01A1 Assay Submitter (PI): Alexander Agoulnik NCGC Assay Overview: The relaxin hormone is involved in the variety of biological functions in normal tissues and diseases. The role of relaxin is well-established in female reproduction and parturition, mammary gland and endometrial development, maintenance of myometrial quiescence during pregnancy. Relaxin signaling through its G protein-coupled receptor (GPCR) RXFP1 results in ECM remodeling through regulation of collagen deposition, cell invasiveness, proliferation and overall tissue homeostasis. […] Recombinant human relaxin (rhRlx) is currently being tested in clinical trials as a protective agent in congestive heart failure, in treating severe preeclampsia, and as an anti-fibrotic agent in systemic sclerosis. Upon relaxin binding RXFP1 activation leads to the activation of adenylate cyclase (AC) via Gs. cAMP will activate PKA, which phosphorylates many signaling proteins. Thus, detection of cAMP increase is an easy and reliable indication of relaxin receptor activation. To screen for agonists of the relaxin receptor, a HEK293T cell line stably transfected with RXFP1 was used. RXFP1 activation was assayed by changes in cAMP levels as detected with a time-resolved fluorescence energy transfer (TR-FRET) cAMP detection kit.
NCGC Assay Protocol Summary: This is a cell-based assay for cAMP second messenger response to screen for agonists of the RXFP1 receptor. The assay was conducted in the presence of a PDE4 inhibitor (Ro 20174). The cells were lysed and the cAMP levels were measured with a TR-FRET cAMP kit. Presence of cAMP in the cell lysate disrupts binding between the cryptate-labeled anti-cAMP and d2-labeled cAMP pair, leading to a decrease in the TR-FRET signal. Data were normalized to the controls for basal activity (buffer only) and 100% activity (29 nM porcine relaxin). The EC50 values were determined from concentration-response data modeled with the standard Hill equation 1536-well assay protocol for the HEK293 RXFP1 cAMP assay: (1) Add 3 ul HEK293 RXFP1 cell culture. 2000 cells/well in DMEM/F12, 10% FBS, 1x Pen/Strep (dispensed offline with MultiDrop Combi). (2) Incubate 16-24 hr at 37C, 5% CO2. (3) Add 1 ul 400uM Ro20174 in DPBS, 0.05% BSA, 0.005% Tween 20. (3) Add 23 nl compounds in DMSO solution. Final concentration was 0.5 - 58 uM. (4) Incubate 30 min at 37C, 5% CO2. (5) Add 1 ul cAMP-d2 in lysis buffer (HTRF cAMP HiRange kit, CisBio). (6) Add 1 ul anti-cAMP antibody-cryptate in lysis buffer (HTRF cAMP HiRange kit, CisBio). (7) Incubate 30 min at room temperature. […]
(In general: Quantitative high-throughput screening tests each substance at several concentrations.)
Regarding `CCC(Oc1cc(Cl)ccc1Cl)C(=O)N1CCC2(CC1)OCCO2` (centres undefined), the Potency result is “inactive”. In the case of `CCNC(=O)[C@H]1O[C@@H](n2cnc3c(N)ncnc32)[C@H](O)[C@@H]1O`, the Potency is 0.308 µM (active).

Regarding `O=C(O)c1sc2cc(Cl)ccc2c1Cl`, the Potency entry is “inactive”. Turning to `Nc1ncc2[nH]cnc2n1`, the Potency is 13.8 µM (active).
